About 83,000 compounds went through this panel and 20% of them were active in at least one assay; those are over-represented in the sample as a whole.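 Negative percent growth values reflect cell death: -40 means 40% of the cells present at the start died, and -100 means all died.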 Calls of active or inactive are those of the source. Rule for the calls: active = growth percent below 10; inactive = the rest.
Columns and labels:
Experiment in all cases: NCI-60 one-dose screen, 48 h (100 = growth as untreated, 0 = no growth, -100 = all killed)
Details in all cases: 10 µM unless noted
SK-MEL-2 melanoma = test system: SK-MEL-2 melanoma
EKVX NSCLC = test system: EKVX NSCLC
SN12C renal = test system: SN12C renal
UO-31 renal = test system: UO-31 renal
TK-10 renal = test system: TK-10 renal
ACHN renal = test system: ACHN renal
CAKI-1 renal = test system: CAKI-1 renal
A498 renal = test system: A498 renal
CCRF-CEM leukemia = test system: CCRF-CEM leukemia
MOLT-4 leukemia = test system: MOLT-4 leukemia
SR leukemia = test system: SR leukemia
RPMI-8226 leukemia = test system: RPMI-8226 leukemia
OVCAR-5 ovarian = test system: OVCAR-5 ovarian
OVCAR-4 ovarian = test system: OVCAR-4 ovarian
SK-OV-3 ovarian = test system: SK-OV-3 ovarian
IGROV1 ovarian = test system: IGROV1 ovarian
OVCAR-3 ovarian = test system: OVCAR-3 ovarian
HS 578T breast = test system: HS 578T breast
NCI/ADR-RES ovarian = test system: NCI/ADR-RES ovarian
OVCAR-8 ovarian = test system: OVCAR-8 ovarian

Measured: growth

C=C1C(=O)O[C@H]2[C@H]1CC/C(COC(=O)CSCC(=O)OC/C1=C/CC[C@@]3(C)O[C@H]3[C@H]3OC(=O)C(=C)[C@@H]3CC1)=C\CC[C@@]1(C)O[C@@H]21
active: UO-31 renal 3.4% | TK-10 renal 9.84% | ACHN renal 2.35% | CCRF-CEM leukemia -7.55% | MOLT-4 leukemia -3.7% | SR leukemia 0.996% | RPMI-8226 leukemia -2.24% | IGROV1 ovarian 7.28% | OVCAR-3 ovarian 3.24%
inactive: SK-MEL-2 melanoma 68% | EKVX NSCLC 57.7% | SN12C renal 22.1% | CAKI-1 renal 76.4% | A498 renal 81.1% | OVCAR-5 ovarian 87.3% | OVCAR-4 ovarian 46.6% | SK-OV-3 ovarian 97.5% | HS 578T breast 59.7% | NCI/ADR-RES ovarian 86.2%

COc1cc(Nc2cn[nH]c2-c2ccc(Cl)cc2)cc(OC)c1OC
inactive: SK-MEL-2 melanoma 32.4% | EKVX NSCLC 62.7% | SN12C renal 52.5% | UO-31 renal 32.3% | TK-10 renal 67% | ACHN renal 71.1% | CAKI-1 renal 59.9% | A498 renal 43.3% | CCRF-CEM leukemia 24.3% | MOLT-4 leukemia 19.7% | SR leukemia 10.1% | OVCAR-8 ovarian 70.2% | OVCAR-5 ovarian 54.6% | OVCAR-4 ovarian 61.5% | SK-OV-3 ovarian 30.9% | IGROV1 ovarian 39.8% | OVCAR-3 ovarian 32.1% | HS 578T breast 44.1%

CCc1ccc(Oc2c(-c3ccc(OCc4ccc(Cl)cc4)cc3O)nn(C)c2C(F)(F)F)cc1
inactive: OVCAR-5 ovarian 13.2% | OVCAR-4 ovarian 12.5% | IGROV1 ovarian 24.3%
active: SK-MEL-2 melanoma -30.7% | EKVX NSCLC 9.36% | SN12C renal 4.95% | UO-31 renal -22.9% | TK-10 renal -1.88% | ACHN renal 5.42% | CAKI-1 renal 3.34% | A498 renal -22.6% | CCRF-CEM leukemia 1.82% | MOLT-4 leukemia -13.6% | SR leukemia -26.4% | RPMI-8226 leukemia -16.8% | SK-OV-3 ovarian -6.92% | OVCAR-3 ovarian -20.9% | HS 578T breast 7.74% | NCI/ADR-RES ovarian -3.62%

C=C1C(=O)O[C@H]2[C@H]1CC/C(COC(=O)CCC(=O)NCCOCCOCC(=O)Nc1ccc(OC)c(C(N)=O)c1O)=C\CC[C@@]1(C)O[C@@H]21
inactive: SK-MEL-2 melanoma 89.7% | EKVX NSCLC 94.4% | SN12C renal 92.7% | UO-31 renal 92% | TK-10 renal 96% | ACHN renal 87.3% | CAKI-1 renal 81.2% | A498 renal 101% | CCRF-CEM leukemia 53.7% | MOLT-4 leukemia 97.1% | SR leukemia 46.8% | RPMI-8226 leukemia 87% | OVCAR-5 ovarian 109% | OVCAR-4 ovarian 110% | SK-OV-3 ovarian 96.7% | OVCAR-3 ovarian 85% | HS 578T breast 109% | NCI/ADR-RES ovarian 103%

Cc1ccc(C(=O)N/N=C/c2cccc(Oc3ccccc3)c2)cn1
inactive: SK-MEL-2 melanoma 44.5% | EKVX NSCLC 77.4% | SN12C renal 68.6% | UO-31 renal 13.9% | TK-10 renal 83.3% | ACHN renal 85.9% | CAKI-1 renal 22.9% | A498 renal 57.6% | CCRF-CEM leukemia 82.3% | MOLT-4 leukemia 40% | SR leukemia 48.6% | RPMI-8226 leukemia 89.5% | OVCAR-5 ovarian 93.1% | OVCAR-4 ovarian 86.7% | SK-OV-3 ovarian 80% | IGROV1 ovarian 24% | OVCAR-3 ovarian 35.7% | HS 578T breast 50.8% | NCI/ADR-RES ovarian 19.8%

CCCCCCNC(=O)Oc1ccc(/C(=C(\C)c2ccc(OC)cc2)c2ccc(OCCN3CCCCC3)cc2)cc1
active: SR leukemia 0.84%
inactive: SK-MEL-2 melanoma 69.2% | EKVX NSCLC 74% | SN12C renal 74.3% | UO-31 renal 21.6% | TK-10 renal 102% | ACHN renal 84.2% | CAKI-1 renal 72.3% | A498 renal 88.1% | CCRF-CEM leukemia 66.5% | MOLT-4 leukemia 41.8% | RPMI-8226 leukemia 44.7% | OVCAR-5 ovarian 82.6% | OVCAR-4 ovarian 63.1% | SK-OV-3 ovarian 70% | IGROV1 ovarian 53.8% | OVCAR-3 ovarian 80.9% | NCI/ADR-RES ovarian 75.8%

C=C1C(=O)O[C@H]2[C@H]1CC/C(COC(=O)C(C)c1ccc(CC(C)C)cc1)=C\CC[C@@]1(C)O[C@@H]21 (some centres not stated)
inactive: SK-MEL-2 melanoma 36.7% | EKVX NSCLC 46.2% | SN12C renal 35.2% | TK-10 renal 62% | CAKI-1 renal 79.1% | A498 renal 92.7% | OVCAR-5 ovarian 74.1% | SK-OV-3 ovarian 102% | NCI/ADR-RES ovarian 14.6%
active: UO-31 renal -87.6% | ACHN renal -94.6% | CCRF-CEM leukemia 4.97% | MOLT-4 leukemia -3.37% | SR leukemia -1.31% | RPMI-8226 leukemia -23% | OVCAR-4 ovarian 8.73% | IGROV1 ovarian -69% | OVCAR-3 ovarian 1.75% | HS 578T breast -4.39%

COc1ccc(CN2c3ccccc3CCc3ccccc32)cc1F
inactive: SK-MEL-2 melanoma 27.2% | EKVX NSCLC 41.1% | SN12C renal 39.1% | UO-31 renal 43.2% | TK-10 renal 62.7% | ACHN renal 35.6% | CAKI-1 renal 29.7% | MOLT-4 leukemia 16.2% | SR leukemia 11.6% | OVCAR-5 ovarian 40.7% | OVCAR-4 ovarian 42% | SK-OV-3 ovarian 38.4% | IGROV1 ovarian 51.7% | HS 578T breast 30.2% | NCI/ADR-RES ovarian 11.1%
active: A498 renal -6.65% | CCRF-CEM leukemia 4.49% | RPMI-8226 leukemia 8.72% | OVCAR-3 ovarian -41.7%

COc1ccc(CN2c3ccccc3Sc3ccccc32)c(F)c1
inactive: SK-MEL-2 melanoma 30.4% | EKVX NSCLC 51% | SN12C renal 47.1% | UO-31 renal 43% | TK-10 renal 51.1% | ACHN renal 43.4% | CAKI-1 renal 21.5% | MOLT-4 leukemia 22.6% | SR leukemia 12.2% | RPMI-8226 leukemia 12.2% | OVCAR-5 ovarian 50.2% | OVCAR-4 ovarian 61.6% | SK-OV-3 ovarian 30.4% | IGROV1 ovarian 50.3% | HS 578T breast 21.6% | NCI/ADR-RES ovarian 22%
active: A498 renal -11.6% | CCRF-CEM leukemia 7.16% | OVCAR-3 ovarian -20.4%

O=C(Nc1ccc(Cl)cc1F)c1ccccc1O
active: SK-MEL-2 melanoma 2.56% | UO-31 renal 9.45% | A498 renal -21.8%
inactive: EKVX NSCLC 66.2% | SN12C renal 13.7% | TK-10 renal 56.6% | ACHN renal 34.2% | CAKI-1 renal 35.8% | CCRF-CEM leukemia 53.2% | MOLT-4 leukemia 29.7% | SR leukemia 15.8% | OVCAR-8 ovarian 44.8% | OVCAR-5 ovarian 71.1% | OVCAR-4 ovarian 54.6% | SK-OV-3 ovarian 42.3% | IGROV1 ovarian 20.5% | OVCAR-3 ovarian 30.9% | HS 578T breast 41.6%

O=c1ccn(Cc2cn(-c3c4ccccc4nc4ccccc34)nn2)c(=O)[nH]1
inactive: SK-MEL-2 melanoma 98% | EKVX NSCLC 103% | SN12C renal 92.7% | UO-31 renal 88% | TK-10 renal 93.8% | ACHN renal 95.4% | CAKI-1 renal 96.8% | A498 renal 81.8% | CCRF-CEM leukemia 83.9% | MOLT-4 leukemia 79.5% | SR leukemia 38.8% | RPMI-8226 leukemia 87.3% | OVCAR-5 ovarian 114% | OVCAR-4 ovarian 109% | SK-OV-3 ovarian 90.9% | IGROV1 ovarian 80.9% | OVCAR-3 ovarian 110% | NCI/ADR-RES ovarian 108%

O=C(N/N=C/[C@@H](O)[C@H](O)[C@H](O)CO)c1ccc(NC(=O)c2cccnc2)cc1
inactive: SK-MEL-2 melanoma 120% | EKVX NSCLC 100% | SN12C renal 97.1% | UO-31 renal 82.9% | TK-10 renal 106% | ACHN renal 101% | CAKI-1 renal 96.1% | A498 renal 102% | CCRF-CEM leukemia 98.5% | MOLT-4 leukemia 113% | SR leukemia 95.7% | OVCAR-8 ovarian 105% | OVCAR-5 ovarian 103% | OVCAR-4 ovarian 114% | SK-OV-3 ovarian 99.1% | IGROV1 ovarian 109% | OVCAR-3 ovarian 112% | HS 578T breast 104%

COc1cc(/C=C2\C(=O)Nc3ccc(Br)cc32)cc(OC)c1OC
inactive: SK-MEL-2 melanoma 84% | EKVX NSCLC 72.2% | SN12C renal 80.9% | UO-31 renal 54.7% | TK-10 renal 82.5% | ACHN renal 79.1% | CAKI-1 renal 42.1% | A498 renal 55.7% | CCRF-CEM leukemia 72.8% | MOLT-4 leukemia 63.6% | SR leukemia 16.3% | RPMI-8226 leukemia 52.2% | OVCAR-5 ovarian 96.8% | OVCAR-4 ovarian 71.8% | SK-OV-3 ovarian 88.3% | IGROV1 ovarian 43% | OVCAR-3 ovarian 60.3% | HS 578T breast 63% | NCI/ADR-RES ovarian 42.7%

O=C(O)CCC(=O)Nc1nnc(-c2ccccc2)s1
inactive: SK-MEL-2 melanoma 106% | EKVX NSCLC 95.3% | SN12C renal 104% | UO-31 renal 106% | TK-10 renal 111% | ACHN renal 109% | CAKI-1 renal 97.8% | A498 renal 98.9% | CCRF-CEM leukemia 106% | MOLT-4 leukemia 111% | SR leukemia 95.6% | RPMI-8226 leukemia 99.4% | OVCAR-5 ovarian 107% | OVCAR-4 ovarian 109% | SK-OV-3 ovarian 95.6% | IGROV1 ovarian 112% | OVCAR-3 ovarian 101% | HS 578T breast 111% | NCI/ADR-RES ovarian 107%

CN1C(=C2C(=O)OC(C)(C)OC2=O)CCC1C(=O)NCc1ccc(Cl)cc1Cl (configuration not stated)
inactive: SK-MEL-2 melanoma 91.7% | EKVX NSCLC 97.5% | SN12C renal 93.3% | UO-31 renal 85% | TK-10 renal 93.8% | ACHN renal 97% | CAKI-1 renal 95% | A498 renal 59.5% | CCRF-CEM leukemia 86.4% | MOLT-4 leukemia 94.6% | SR leukemia 94.7% | RPMI-8226 leukemia 82.9% | OVCAR-5 ovarian 94.9% | OVCAR-4 ovarian 98.2% | SK-OV-3 ovarian 85.8% | IGROV1 ovarian 99.8% | OVCAR-3 ovarian 101% | HS 578T breast 97.5% | NCI/ADR-RES ovarian 101%

COc1cccc2c(=O)c3c(sc12)c(N1CCNCC1)nc1ccccc13
active: MOLT-4 leukemia -13.3% | SR leukemia -33.9% | OVCAR-4 ovarian -41.4% | OVCAR-3 ovarian -43.8%
inactive: SK-MEL-2 melanoma 112% | EKVX NSCLC 95.6% | SN12C renal 64.3% | UO-31 renal 47.2% | TK-10 renal 90.7% | ACHN renal 53.1% | CAKI-1 renal 45.8% | A498 renal 61.8% | CCRF-CEM leukemia 13.8% | OVCAR-8 ovarian 53.2% | OVCAR-5 ovarian 94.9% | SK-OV-3 ovarian 83% | IGROV1 ovarian 63.3% | HS 578T breast 89.5%
